A selection: hits, their analogues and other compounds. The true share with any hit is near 1.4%.
PrP UTR inh = inhibition of PrP 5' UTR reporter expression; cell-based PrP 5' UTR mRNA reporter, plate reader; inhibition, % (concentration not given with the values); actives 0.35% (n = 340,000); AID 488862, 2010; in the data active = inhibition above about 52%; also: 0 = median of the neutral control wells
SARS 3CLpro inh = SARS-CoV 3CLpro protease inhibitors, primary screen, biochemical, quenched FRET; AID 1706, 2009; inhibition, % at 6 µM; recombinant SARS-CoV 3CLpro, quenched FRET peptide cleavage; actives 0.14% (n = 290,000); in the data active = inhibition above about 12%
PrPC TRFRET = inhibitors of human cell surface prion protein PrPC, primary screen, cell-based, TR-FRET. Major prion protein (Homo sapiens), P04156. TR-FRET read-out. inhibition, % at 13.8 µM. actives 0.43% (n = 370,000); in the data active = inhibition above about 24%; also: 0% = median of the test wells and 100% = reference compound wells
RecA intein inh = Mtb RecA intein splicing inhibitors, primary screen, biochemical, fluorescence, HTS | Protein RecA (Mycobacterium tuberculosis (strain ATCC 25618 / H37Rv)), P9WHJ3 | inhibition, % (test concentration not listed) | actives 0.75% (n = 290,000) | cell-free RecA intein splicing; in the data active = inhibition above about 30%;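 also: 0% = vehicle wells and 100% = reference inhibitor control wells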
Target sequence (P9WHJ3 whole entry, looked up): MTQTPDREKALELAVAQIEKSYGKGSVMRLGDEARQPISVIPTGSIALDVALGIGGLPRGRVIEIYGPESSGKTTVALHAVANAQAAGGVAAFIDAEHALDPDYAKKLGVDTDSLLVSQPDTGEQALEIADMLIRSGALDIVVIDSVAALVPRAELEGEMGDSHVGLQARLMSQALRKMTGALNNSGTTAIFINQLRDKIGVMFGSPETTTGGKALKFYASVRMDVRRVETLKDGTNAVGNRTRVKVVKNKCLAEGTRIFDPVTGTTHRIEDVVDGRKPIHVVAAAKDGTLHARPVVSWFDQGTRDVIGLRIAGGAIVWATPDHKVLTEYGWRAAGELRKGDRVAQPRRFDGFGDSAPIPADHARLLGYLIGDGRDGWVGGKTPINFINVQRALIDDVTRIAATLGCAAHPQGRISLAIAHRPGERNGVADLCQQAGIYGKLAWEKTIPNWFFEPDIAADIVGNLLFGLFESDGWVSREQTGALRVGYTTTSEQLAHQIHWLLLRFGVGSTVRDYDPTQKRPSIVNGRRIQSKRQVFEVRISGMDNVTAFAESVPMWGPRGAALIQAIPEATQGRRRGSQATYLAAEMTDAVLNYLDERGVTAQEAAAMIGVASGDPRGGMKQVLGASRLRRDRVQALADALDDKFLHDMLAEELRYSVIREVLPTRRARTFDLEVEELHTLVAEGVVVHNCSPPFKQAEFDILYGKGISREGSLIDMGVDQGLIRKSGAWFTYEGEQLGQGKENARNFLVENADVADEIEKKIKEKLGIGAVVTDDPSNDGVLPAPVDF
Mtb hypoxia rep = PubChem AID 1159583 | M. tuberculosis hypoxia-regulated fluorescent reporter, fluorescence | fluorescence inhibition, % (test concentration not listed) | actives 0.1% (n = 300,000); in the data active = fluorescence inhibition mostly above about 23%, no sharp cut-off; inactive = mostly below about 17%
BJeLR viability = MLPCN primary cell-based screen for lethality selective to Ras in HRASV12 cells; BJeLR (HRASV12) viability, CellTiter-Glo ATP luminescence, 48 h; inhibition, % (no concentration beside the values); actives 0.17% (n = 300,000); in the data active = inhibition above about 50%
* = called active by the depositor.

How did Cc1ccc(S(=O)(=O)N=C(c2ccccc2)N(C)S(=O)(=O)c2ccc(C)cc2)cc1 do in these assays?
Mtb hypoxia rep: 10

What do the screens show for `CC1=NN(c2nc(C)cc(C)n2)C(=O)C1CCC(C)C` (stereo not given)?
PrP UTR inh: -3; SARS 3CLpro inh: -6; PrPC TRFRET: -2; RecA intein inh: 2; Mtb hypoxia rep: 9; BJeLR viability: -5

How did CCOc1cc(/C=C2\CN(CC)C/C(=C\c3ccc(O)c(OCC)c3)C2=O)ccc1O do in these assays?
PrP UTR inh: -13; SARS 3CLpro inh: 0; PrPC TRFRET: -14; RecA intein inh: 1; Mtb hypoxia rep: -9; BJeLR viability: 57*

Results for CCN(CC)c1ccc(C=C2C(=O)N(C)C(=S)N(C)C2=O)o1 ?
PrP UTR inh: -7; SARS 3CLpro inh: -6; PrPC TRFRET: -2; RecA intein inh: -1; Mtb hypoxia rep: 46*; BJeLR viability: 4

Results for CCCCn1c(NS(=O)(=O)c2ccc(C)cc2)c(C(=O)OCC)c2nc3ccccc3nc21 ?
PrP UTR inh: -21; SARS 3CLpro inh: -3; PrPC TRFRET: 4; RecA intein inh: -139; BJeLR viability: -2

How did CCCOc1ccccc1OCC(=O)N1CCN(S(=O)(=O)c2ccc(Cl)cc2)CC1 do in these assays?
PrP UTR inh: -17; PrPC TRFRET: -7; Mtb hypoxia rep: 32*

Results for COc1cc(C2CC=C(C(=O)O)C(c3ccccc3)N2S(=O)(=O)c2ccc(C)cc2)cc(OC)c1OC (stereo not given) ?
Mtb hypoxia rep: 10

Results for CC1Cc2ccccc2N1C(=O)C1CCCN(S(=O)(=O)c2cccc3nsnc23)C1 (stereo not given) ?
PrP UTR inh: 4; SARS 3CLpro inh: 12*; PrPC TRFRET: -13; RecA intein inh: 7; Mtb hypoxia rep: 10; BJeLR viability: -10

How did CC1CN(C(C)CO)C(=O)c2cccc(NC(=O)C3CC3)c2OC1CN(C)Cc1ccc(Cl)c(Cl)c1 (stereo not given) do in these assays?
Mtb hypoxia rep: 2

How did O=C(NCc1ccccn1)C1(C(F)(F)F)CC(=CCCO)CCCO1 (stereo not given) do in these assays?
Mtb hypoxia rep: 6

Results for O=C(O)c1ccc(NN=C/C=C/c2ccc([N+](=O)[O-])o2)cc1 ?
Mtb hypoxia rep: 68*

Results for O=C(c1ccc(CSc2nc3ccncc3[nH]2)cc1)N1CCCCCC1 ?
PrP UTR inh: -11; SARS 3CLpro inh: 3; PrPC TRFRET: 10; RecA intein inh: -2; Mtb hypoxia rep: 15; BJeLR viability: 3

Results for COc1ccc(NC(=O)Nc2ccc3c(c2)C(=O)N(C(C)CO)CC(C)C(CN(C)C(=O)Nc2ccc(OC)cc2)O3)cc1 (stereo not given) ?
Mtb hypoxia rep: 1

What do the screens show for `CC[C@@]1(O)C(=O)OCc2c1cc1n(c2=O)Cc2cc3ccccc3nc2-1`?
SARS 3CLpro inh: -1; RecA intein inh: -13; BJeLR viability: 91*

Results for COc1ccc2nc(Nc3nc(CSc4nc5ccccc5[nH]4)cc(=O)[nH]3)nc(C)c2c1 ?
PrP UTR inh: -6; SARS 3CLpro inh: 0; PrPC TRFRET: 7; RecA intein inh: 0; Mtb hypoxia rep: -7; BJeLR viability: 8

What do the screens show for `Nc1nc(N)c2cc(Sc3ccc4ccccc4c3)ccc2n1`?
SARS 3CLpro inh: 3; PrPC TRFRET: -2; RecA intein inh: 8; Mtb hypoxia rep: -11; BJeLR viability: 60*

Results for Cn1cnc([N+](=O)[O-])c1Sc1ncnc2nc[nH]c12 ?
PrP UTR inh: 1; SARS 3CLpro inh: 5; PrPC TRFRET: -3; RecA intein inh: 5; BJeLR viability: 69*

Results for O=C1CCC(O)CCN1C(CSc1ccc(Br)cc1)Cc1ccccc1 (stereo not given) ?
Mtb hypoxia rep: 10

How did CCOC(=O)N1CCN(C(=O)CSc2nc(-c3cccc(C)c3)ns2)CC1 do in these assays?
PrP UTR inh: -25; SARS 3CLpro inh: -4; PrPC TRFRET: -2; RecA intein inh: 1; Mtb hypoxia rep: 44*; BJeLR viability: 5

Results for O=C(COC(=O)c1ccc(N2CCOCC2)c([N+](=O)[O-])c1)Nc1ccc2c(c1)OCO2 ?
PrP UTR inh: -59; SARS 3CLpro inh: -5; PrPC TRFRET: -10; RecA intein inh: -5; Mtb hypoxia rep: 3; BJeLR viability: -12
